The campaign covered roughly 16,000 compounds. About 5,700 (36%) were called active. Roughly 24% stayed inconclusive and do not appear here. Calls come from the whole dose curve; as a rule, active = well fitted curve in the direction sought with a large enough effect; inconclusive = small, poorly fitted or top-dose-only effect, or effect the other way; inactive = no such curve, though single readings can be large or run the other way. The list shows a part of the results.
molecular target: Cytochrome P450 1A2 (Homo sapiens) (UniProt P05177); assay: Cytochrome panel assay with activity outcomes; settings: recombinant CYP, pro-luciferin dealkylation, luminescence, p450-cyp1a2; series mostly up to 57.1 µM; activity, negative = inhibition: at the top concentration
Sequence (P05177 whole entry, looked up): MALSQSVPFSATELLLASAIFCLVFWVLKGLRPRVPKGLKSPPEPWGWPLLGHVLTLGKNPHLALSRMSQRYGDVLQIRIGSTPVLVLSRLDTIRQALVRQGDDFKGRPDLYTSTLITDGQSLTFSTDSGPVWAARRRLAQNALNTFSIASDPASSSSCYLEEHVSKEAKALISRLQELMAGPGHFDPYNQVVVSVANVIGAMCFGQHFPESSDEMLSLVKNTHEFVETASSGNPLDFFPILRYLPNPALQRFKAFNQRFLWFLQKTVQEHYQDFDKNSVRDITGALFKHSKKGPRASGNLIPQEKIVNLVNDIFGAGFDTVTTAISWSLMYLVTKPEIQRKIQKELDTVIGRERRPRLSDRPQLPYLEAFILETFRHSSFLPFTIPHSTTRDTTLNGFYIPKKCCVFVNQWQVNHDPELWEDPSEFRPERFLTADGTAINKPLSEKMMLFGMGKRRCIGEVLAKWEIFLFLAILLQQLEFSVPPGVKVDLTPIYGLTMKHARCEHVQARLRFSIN
% is set by controls: 0 for no effect and ±100 for the full control effect.

Row | Compound | activity, negative = inhibition | AC50
1 | CC(C)=CCC/C(C)=C/CO/N=C1/C[C@@H](O)[C@@H](O)[C@@H]2[C@@H]3C(=O)N(Cc4ccccc4)C(=O)[C@H]3CC[C@H]12 | 3.92% [at 11.4 µM] (inactive) | 
2 | CN(c1ccc(C(=O)NC2CC3CCC2C3)cc1)S(C)(=O)=O (stereo not given) | -12.9% (inactive) | 
3 | Cc1nc2ccccc2n1CC(=O)N/N=C\c1ccccn1 | -28.3% (inactive) | 
4 | CC(C)Oc1ccc(C2CC(=O)NC3=C2C(=O)CCC3)cc1 (stereo not given) | -14.5% (inactive) | 
5 | OCCSCc1ccccc1 | -13% [at 11.4 µM] (inactive) | 
6 | Cc1ccc(/C=C/C(=O)NC(=S)Nc2ccccc2C(=O)NC2CCCCC2)cc1 | -16.9% (inactive) | 
7 | CCOC(=O)/C(C#N)=C1/C=CN(C)C=N1 | -5.3% (inactive) | 
8 | Cc1ccc2c(c1)N(CCC(=O)NCc1ccc3c(c1)OCO3)C(=O)CO2 |  | 15.8 µM (active)
9 | Cc1nc2cnc(Nc3ccccc3)nc2n(CCC#N)c1=O |  | 0.631 µM (active)
10 | CCCC(O)(CCC)C(=O)NN1CCCCC1 | -7.66% (inactive) | 
11 | CCOc1ccc(OCC)c(-c2c(=O)n(OCc3ccc(C(C)(C)C)cc3)c3ccccc3[n+]2[O-])c1 | -19% (inactive) | 
12 | COc1ccc2ccccc2c1/C=C\C(=O)c1ccccc1 |  | 3.16 µM (active)
13 | COc1ccc(CNc2ccnc(-c3ccccc3OC)n2)c(OC)c1 |  | 5.01 µM (active)
14 | CCSc1nnc(NC(=O)C(C(F)(F)F)C(F)(F)F)s1 |  | 15.8 µM (active)
15 | Cc1ccc(S(=O)(=O)ON=C2CCN(S(=O)(=O)c3ccccc3)CC2)cc1 | 13.2% (inactive) | 
16 | CCOC(=O)N1CCN(c2nc(-c3cccs3)cc(C(F)(F)F)n2)CC1 |  | 2.82 µM (active)
17 | COc1ccc2c(Cc3c4ccccc4cc4ccccc34)cncc2c1O |  | 0.126 µM (active)
18 | CC1(C)C2([N+](=O)[O-])CN3CC1([N+](=O)[O-])CN(C2)C3c1ccccc1 (stereo not given) | 15.2% (inactive) | 
19 | Cc1cccn2c(=O)c(C=NCc3ccco3)c(Nc3ccc(SC(F)F)cc3)nc12 |  | 0.562 µM (active)
20 | Nc1ccc(N(c2ccccc2)c2ccc(N)cc2)cc1 |  | 17.8 µM (active)
21 | CCNc1nc(NCC)nc(ON=C(C)C)n1 |  | 14.1 µM (active)
22 | COC(=O)[C@@]1(Cc2ccc(OC)cc2)[C@H]2c3cc(C(=O)N4CCCC4)n(CCc4c[nH]c5ccc(O)cc45)c3C[C@H]2CN1C(=O)c1ccccc1 | -16.3% (inactive) | 
23 | Fc1ccc(-c2ccnc3nc(N4CCOCC4)nn23)cc1 |  | 10 µM (active)
24 | Cc1ccc(-c2csc(NC(=S)NC(=O)/C=C/c3ccco3)n2)cc1 |  | 5.62 µM (active)

Row | Compound | activity, negative = inhibition | AC50
25 | CC(/C=N/n1c(-c2cccnc2)n[nH]c1=S)=C\c1ccccc1 |  | 0.141 µM (active)
26 | C[C@@H]1/C=C\CC(=O)OC[C@H]2O[C@@H](C=C[C@@H]2O)[C@H](C)/C=C\CC(=O)OC1 | -3.64% [at 11.4 µM] (inactive) | 
27 | CCOC(=O)c1cc(CC)sc1NC(=O)C(c1ccccc1)c1ccccc1 | -18.9% (inactive) | 
28 | CN(C)c1ncc2nc(-c3ccc(F)cc3)c(=O)n(C)c2n1 |  | 1.58 µM (active)
29 | Nc1ccc(S(=O)(=O)NCc2nccs2)cc1 | -10.5% [at 2.29 µM] (inactive) | 
30 | CC(=O)OC[C@H]1O[C@@H](CCO/N=C2/[C@H]3O[C@@H]3[C@@H](O)[C@H]3[C@H]2CCn2c(=O)n(-c4ccccc4)c(=O)n23)C=C[C@@H]1OC(C)=O | -3.93% [at 11.4 µM] (inactive) | 
31 | CCSc1ncnc2c1sc1nc(-c3ccco3)c3c(c12)CC(C)(C)OC3 | -15.2% (inactive) | 
32 | COc1ccc(N2C(=O)CCC(C(=O)Nc3ccccn3)C2c2ccc(OC)c(OC)c2)cc1 (stereo not given) | -26.4% (inactive) | 
33 | COc1ccc(CNc2ccnc(-c3cccc(NS(C)(=O)=O)c3)n2)c(OC)c1 |  | 15.8 µM (active)
34 | Cc1cccc(CNc2ccnc(-c3cccnc3)n2)c1 |  | 0.126 µM (active)
35 | COc1ccc2[nH]cc(CCNc3ncncc3-c3ccc(N(C)C)cc3)c2c1 |  | 0.251 µM (active)
36 | Cc1ccc2c(CC(=O)OCc3cc(=O)n4c(n3)sc3ccccc34)coc2c1 |  | 8.91 µM (active)
37 | C=CCNC(=S)N1CCN(c2ncc3c(=O)c(C(=O)O)cn(CC)c3n2)CC1 | -12.9% (inactive) | 
38 | C#C[C@H](N)CCC(=O)O | -0.402% (inactive) | 
39 | CCN1CCN(c2nc3ccccc3nc2C(C#N)C(=O)OC2CCCCC2)CC1 (stereo not given) | -18.3% (inactive) | 
40 | Cc1ccc(/C=C2\Sc3ccccc3C2=O)s1 |  | 1.78 µM (active)
41 | CCC(=O)N1CCN(c2ccc(NC(=O)c3cccs3)cc2)CC1 | -9.21% (inactive) | 
42 | O=C(Cc1ccc(Cl)c(Cl)c1)OCCN1CCCC1 |  | 12.6 µM (active)
43 | O=S(=O)(c1ccccc1)N1CCC[C@@]2(CCN(C(c3ccccc3)c3ccccc3)C2)C1 | -16.8% (inactive) | 
44 | COc1ccc(-n2c(=O)c(CCc3ccccc3)nc3cnc(N4CCN(C)CC4)nc32)cc1 | -18.1% (inactive) | 
45 | C[C@@]12CCC(=O)C=C1CC[C@@H]1[C@@H]2[C@H](O)C[C@]2(C)[C@@H]1CC[C@]2(O)C(=O)COC(=O)CCC(=O)O | 1.05% (inactive) | 
46 | O=P(O)(O)CCP(=O)(c1ccccc1)c1ccccc1 | -3.7% (inactive) | 
47 | CC1CCCC(C)N1CC(O)COCC1COc2ccccc2O1 (stereo not given) | 8.29% (inactive) | 
48 | COc1ccc(CNc2ccnc(-c3cccc(C#N)c3)n2)c(OC)c1 |  | 2.51 µM (active)

Row | Compound | activity, negative = inhibition | AC50
49 | c1ccc(-c2ccc(N3CCCC4(CCNCC4)C3)cc2)cc1 |  | 10 µM (active)
50 | CCNc1ncc2ncc(=O)n(Cc3cccs3)c2n1 |  | 2 µM (active)
51 | CC(Oc1ccc(O)cc1)(P(=O)(O)O)P(=O)(O)O | 8.37% (inactive) | 
52 | CNc1ncnc2ccc(-c3ccccc3OC)cc12 |  | 2.51 µM (active)
53 | C=C[C@@]1(C)CC(=O)[C@@]2(O)[C@@]3(C)[C@@H](O)CCC(C)(C)[C@@H]3[C@H](OC(=O)CCN(C)C)[C@H](OC(C)=O)[C@@]2(C)O1 |  | inactive
54 | Cc1c(NC(=O)CSc2nnc3c4ccccc4n(CCc4ccccc4)c3n2)c(=O)n(-c2ccccc2)n1C | -27.3% (inactive) | 
55 | Cc1cc2c(s1)CCCCC(=O)N2 | -20.4% (inactive) | 
56 | O=C1[C@@H]2[C@H]3[C@H](O)[C@H](O)C/C(=N/OC[C@@H](O)COCc4ccco4)[C@@H]3CC[C@H]2C(=O)N1c1ccc(F)cc1F | -10.4% [at 11.4 µM] (inactive) | 
57 | CO[C@@H]1COC(=O)[C@H]2CCCN2C(=O)C/C=C\[C@@H](C)[C@H](OC)COC(=O)[C@H]2CCCN2C(=O)C/C=C\[C@H]1C | -18.1% [at 11.4 µM] (inactive) | 
58 | C#CCCCO/N=C1/[C@H]2O[C@@H]2[C@@H](O)[C@H]2[C@H]1CCn1c(=O)n([C@@H](CC)c3ccccc3)c(=O)n12 | -5% [at 11.4 µM] (inactive) | 
59 | CN(C(=O)COc1cccc(Br)c1)C1CCS(=O)(=O)C1 (stereo not given) | -26.4% (inactive) | 
60 | Cc1scc2c1N(C(=O)CN1CCN(C)CC1)c1ccccc1NC2=O |  | inactive
61 | c1csc(CNc2cc(-c3ccoc3)ncn2)c1 |  | 2 µM (active)
62 | COCCNC(=O)CCn1nc(-c2ccc(Cl)cc2)ccc1=O | -23.7% (inactive) | 
63 | Cc1ccc(OCC(=O)NNC(=O)CCC(=O)Nc2ccc(C)cc2C)cc1 | -2.46% (inactive) | 
64 | COc1ccc2c(Cl)cc(NC(=S)Nc3ccccc3)nc2c1 |  | 0.398 µM (active)
65 | Cc1[nH]n(-c2ccc(S(=O)(=O)O)cc2)c(=O)c1N=Nc1ccccc1 | -10.5% [at 11.4 µM] (inactive) | 
66 | COc1cc2c(cc1NC(=O)c1cc(-c3cccnc3)nc3ccc(C)cc13)oc1ccccc12 |  | 12.6 µM (active)
67 | CCOc1ccc(OCCOc2ncnc3ccccc23)cc1 |  | 12.6 µM (active)
68 | O=C1C2[C@@H](c3ccccc3)N[C@@H](c3ccccc3)C1[C@H](c1ccccc1)N[C@H]2c1ccccc1 | -18.6% [at 11.4 µM] (inactive) | 
69 | Cc1cccc(NC(=O)Cn2c(=O)oc3ccccc32)c1 |  | 15.8 µM (active)
70 | CC1(C)N=C(N)N=C(N)N1CCCCc1ccccc1 | -4.32% [at 2.29 µM] (inactive) | 
71 | O=C1O/C(=C\Br)CC[C@@H]1c1cccc2ccccc12 | 1.77% (inactive) | 
72 | COc1ccccc1-c1ccc2ncnc(Nc3ccccc3)c2c1 |  | 2.51 µM (active)

Row | Compound | activity, negative = inhibition | AC50
73 | N#Cc1cc(N)ccc1Sc1ccc(Cl)cc1 |  | 1.78 µM (active)
74 | CC(=O)OCC(=O)[C@@]1(O)[C@H](C)C[C@@H]2[C@H]3CCC4=CC(=O)C=C[C@]4(C)[C@]3(F)[C@@H](O)C[C@@]21C | -5.82% [at 25.6 µM] (inactive) | 
75 | CC(=O)Nc1nc2ccccc2n1Cc1ccccc1 |  | 14.1 µM (active)
76 | O=C(NCCC[N+]1=CC=N[C@H]1c1ccccc1)N1CCCc2nc(-c3ccc(Br)cc3)ccc21 | 7.37% [at 11.4 µM] (inactive) | 
77 | CCCCCCCCOC1OC(CO)C(O)C(O)C1NC(C)=O (stereo not given) | 9.81% (inactive) | 
78 | C[C@H](CO)NC(=O)[C@@H]1C[C@H]1[C@@H](NP(=O)(c1ccccc1)c1ccccc1)c1ccccc1 | -9.59% (inactive) | 
79 | NC(=O)CSc1nc2sc(-c3ccccc3)cc2c(=O)n1N |  | 5.01 µM (active)
80 | O=[N+]([O-])c1c(NCCO)cc(Sc2nc3ccccc3s2)c2nonc12 |  | 1 µM (active)
81 | Cc1nn(-c2ccc(F)cc2)c(Cl)c1/C=C(\CCC(=O)O)c1nc2ccccc2s1 | -0.314% (inactive) | 
82 | O=C(Cc1ccc2c(c1)CCCC2)Nc1ccccc1Br |  | 11.2 µM (active)
83 | O=C(CSc1nnc2c3ccccc3c3ccccc3c2n1)Nc1ccccc1 |  | 1.12 µM (active)
84 | Cc1nc2ccccn2c1/C(O)=C1\C(=O)C(=O)N(CCCn2ccnc2)C1c1ccncc1 (stereo not given) | -11.6% (inactive) | 
85 | c1ccc(-c2ccc(N3CC4(CCNCC4)C3)cc2)cc1 |  | 15.8 µM (active)
86 | COc1ccccc1CNc1ccnc(-c2ccc(N(C)C)cc2)n1 |  | 0.794 µM (active)
87 | N#Cc1ccc(-c2ccc(F)cc2)nc1Sc1ccccc1 |  | 0.891 µM (active)
88 | COc1ccc2oc(=O)c(NC(=O)C3CCCCC3)cc2c1 |  | 2.51 µM (active)
89 | CON1C(=O)C(=O)N(OC)C2CCCCC21 (stereo not given) | 14% (inactive) | 
90 | O=C(NCCCN1CCCC1=O)c1ccc(CNS(=O)(=O)c2ccc(F)cc2)cc1 | -4.99% (inactive) | 
91 | O=C1Nc2ccc([N+](=O)[O-])cc2C1(O)N1CCCCCC1 (stereo not given) | -25.1% (inactive) | 
92 | COc1ncc2nc(-c3cccs3)c(=O)n(C)c2n1 |  | 2 µM (active)
93 | CCCc1nnc(NC(=O)Cn2cnc3ccccc3c2=O)s1 | -10.1% (inactive) | 
94 | Cc1cc(-c2cccs2)nc(-n2cccc2)n1 |  | 3.16 µM (active)
95 | Nc1nc(-c2cccc([N+](=O)[O-])c2)cc(-c2cc(-c3cccc([N+](=O)[O-])c3)nc(N)n2)n1 | 0.313% [at 2.29 µM] (inactive) | 

— PubChem BioAssay AID1851 (National Center for Advancing Translational Sciences (NCATS), 2009)
